Source: the supplement of paper PMC3545927
The other results are listed elsewhere or left out. The true hit rate is not given.

Molecular target: furin, P09958
Assay: furin cleavage Z-score vs untreated control; higher = more cleavage, active = 3.5 or more, inactive = 1 or less, 8 variable residues between constant flanks
How it was run: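 The cleavage Z-score is the log read count relative to furin-free reactions, lowess-adjusted and scaled by median absolute deviation. Counts came from sequencing DNA released from bead-bound 8-mer peptide–cDNA fusions after digestion with purified furin for 7.5, 15 or 30 min.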
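Note: purified furin at 1:10 enzyme:substrate in 50 mM HEPES pH 7.5.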

Chain of furin, P09958 (P09958 whole entry): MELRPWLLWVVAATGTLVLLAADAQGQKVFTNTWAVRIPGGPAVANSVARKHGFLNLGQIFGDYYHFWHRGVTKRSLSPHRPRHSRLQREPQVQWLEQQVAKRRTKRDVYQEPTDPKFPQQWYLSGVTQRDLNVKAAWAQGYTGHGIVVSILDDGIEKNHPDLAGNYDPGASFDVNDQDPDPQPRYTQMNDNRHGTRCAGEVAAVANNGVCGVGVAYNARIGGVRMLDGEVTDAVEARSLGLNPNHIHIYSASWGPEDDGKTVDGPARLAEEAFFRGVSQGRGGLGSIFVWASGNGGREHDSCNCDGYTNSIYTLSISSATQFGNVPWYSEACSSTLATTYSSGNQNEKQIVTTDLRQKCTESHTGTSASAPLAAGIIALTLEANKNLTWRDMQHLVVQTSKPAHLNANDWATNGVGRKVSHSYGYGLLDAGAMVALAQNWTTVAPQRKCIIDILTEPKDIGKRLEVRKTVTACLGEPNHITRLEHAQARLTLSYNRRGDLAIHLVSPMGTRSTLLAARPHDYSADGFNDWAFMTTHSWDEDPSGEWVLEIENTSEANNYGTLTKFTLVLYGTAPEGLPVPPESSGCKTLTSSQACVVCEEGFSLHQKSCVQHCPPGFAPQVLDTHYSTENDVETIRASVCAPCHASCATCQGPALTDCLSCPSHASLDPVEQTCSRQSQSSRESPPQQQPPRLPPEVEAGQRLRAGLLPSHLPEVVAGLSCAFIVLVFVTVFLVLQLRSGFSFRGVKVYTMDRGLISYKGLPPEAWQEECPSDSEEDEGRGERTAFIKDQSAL

CAQEMEECSQAGNASASA [HC1802]
furin cleavage Z-score (7.5 min): -0.772 (inactive) | furin cleavage Z-score (15 min): 0.513 (inactive) | furin cleavage Z-score (30 min): -1.67 (inactive)

CAVVCCSMGYAGNASASA [HC2076]
furin cleavage Z-score (7.5 min): -1.88 (inactive) | furin cleavage Z-score (15 min): -0.775 (inactive) | furin cleavage Z-score (30 min): -0.0504 (inactive)

CAVVECSMSYAGNASASA [HC2032]
furin cleavage Z-score (7.5 min): -0.21 (inactive) | furin cleavage Z-score (15 min): -0.185 (inactive) | furin cleavage Z-score (30 min): 0.282 (inactive)

CAYYRGLDVSAGNASASA [HC869]
furin cleavage Z-score (7.5 min): 0.136 (inactive) | furin cleavage Z-score (15 min): -0.206 (inactive) | furin cleavage Z-score (30 min): -0.42 (inactive)

CAVRVQGLLRAGNASASA [HC617]
furin cleavage Z-score (7.5 min): -0.956 (inactive) | furin cleavage Z-score (15 min): -0.879 (inactive) | furin cleavage Z-score (30 min): -0.866 (inactive)

CATLSTALAEAGNASASA [HC1330]
furin cleavage Z-score (7.5 min): -0.432 (inactive) | furin cleavage Z-score (15 min): -1.49 (inactive) | furin cleavage Z-score (30 min): -1.25 (inactive)

CAVRFRGKREAGNASASA [FS-514]
furin cleavage Z-score (7.5 min): 11.2 (active) | furin cleavage Z-score (15 min): 9.46 (active) | furin cleavage Z-score (30 min): 7.95 (active)

CAALSRGKREAGNASASA [FS-1584]
furin cleavage Z-score (7.5 min): 11.2 (active) | furin cleavage Z-score (15 min): 11.6 (active) | furin cleavage Z-score (30 min): 8.56 (active)

CARLFRGLDSAGNASASA [FS-2430]
furin cleavage Z-score (7.5 min): -0.523 (inactive) | furin cleavage Z-score (15 min): -0.794 (inactive) | furin cleavage Z-score (30 min): 0.531 (inactive)

CARLSRGTRPAGNASASA [FS-1748]
furin cleavage Z-score (7.5 min): 1.1 | furin cleavage Z-score (15 min): 0.607 (inactive) | furin cleavage Z-score (30 min): 1.39

CAMEECSQWLAGNASASA [HC1748]
furin cleavage Z-score (7.5 min): 1.29 | furin cleavage Z-score (15 min): 1.35 | furin cleavage Z-score (30 min): -0.383 (inactive)

CAQEMGGNITAGNASASA [HC1278]
furin cleavage Z-score (7.5 min): 0.989 (inactive) | furin cleavage Z-score (15 min): 0.052 (inactive) | furin cleavage Z-score (30 min): 0.798 (inactive)
